The nature of experiment [1]: Primary qHTS for inhibitors of nuclear receptor binding SET domain protein 2 (NSD2) in an isogenic RCH-ACV NSD2 p.E1099K mutant (9B) (AID 1645876). Note: nearly all actives have a fitted effect of over 70% in size. Note: potency is the fitted concentration of half-maximal effect. The following applies: RCH-ACV NSD2 E1099K (9B) viability, CellTiter-Glo, 72 h; series mostly up to 44.9 µM. Background: Quantitative high-throughput screening tests each substance at several concentrations.
Experiment [2] can be described thus: Primary qHTS for inhibitors of nuclear receptor binding SET domain protein 2 (NSD2) in an RCH-ACV wild type WT cells (2C) (AID 1645877). Note: nearly all actives have a fitted effect of over 70% in size. Note: potency is the fitted concentration of half-maximal effect. The following applies: RCH-ACV (leukaemia line) NSD2 WT (2C) viability, CellTiter-Glo, 72 h; series mostly up to 44.9 µM.
Experiment [3] concerns the target Glutathione peroxidase 1 (Homo sapiens) (UniProt P07203). The experiment can be described thus: Primary qHTS Assay for Inhibitors of Recombinant Selenoprotein Glutathione Peroxidase 1 (GPX1) (AID 1845191). Note: nearly all actives have a fitted effect of over 65% in size. Particulars: recombinant GPX1, GR-coupled NADPH fluorescence, 15 min; series mostly up to 48.8 µM. Summed up:
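NADPH consumption tracked by fluorescence at 340/450 nm between t=0 and t=15 min, room temperature. Final mix: 10 nM GPX1, 100 nM glutathione reductase, 1 mM GSH, 0.5 mM NADPH, 0.5 mM cumene hydroperoxide, 0.01% BSA; 30 min compound–enzyme preincubation.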

Experiment [4] has as its target Phospholipid hydroperoxide glutathione peroxidase GPX4 (Homo sapiens) (UniProt P36969). Kind of experiment: Primary qHTS Assay for Inhibitors of Recombinant Selenoprotein Glutathione Peroxidase 4 (GPX4) (AID 1845192). Note: nearly all actives have a fitted effect of over 65% in size. The following applies: recombinant GPX4, GR-coupled NADPH fluorescence, 15 min; series mostly up to 50 µM. In a few lines: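 NADPH consumption followed by fluorescence at 340/450 nm, t=0 and after 15 min at room temperature. Reaction started with cumene hydroperoxide (0.5 mM final) after 30 min compound–GPX4 preincubation; final 200 nM GPX4, 100 nM GR, 1 mM GSH, 0.5 mM NADPH.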

The values that follow come from PubChem BioAssay (NCATS).

“And” between values parts separate entries of the source, which are not always exact repeats. Identical values can stand only once. Results filed as inconclusive are left out. The source made the active and inactive calls. Calls come from the whole dose curve; as a rule, active = well fitted curve in the direction sought with a large enough effect; inconclusive = small, poorly fitted or top-dose-only effect, or another doubt; inactive = no such curve, though single readings can be large; an effect the other way counts as inactive or inconclusive.

Phospholipid hydroperoxide glutathione peroxidase GPX4 (Homo sapiens), sequence (P36969 whole entry, looked up): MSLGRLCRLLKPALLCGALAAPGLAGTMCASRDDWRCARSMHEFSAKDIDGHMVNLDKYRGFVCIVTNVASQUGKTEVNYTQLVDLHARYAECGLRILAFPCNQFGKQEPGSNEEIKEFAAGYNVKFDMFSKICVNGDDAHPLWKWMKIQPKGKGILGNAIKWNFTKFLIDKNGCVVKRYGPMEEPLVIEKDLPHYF
Glutathione peroxidase 1 (Homo sapiens), sequence (P07203 whole entry, looked up): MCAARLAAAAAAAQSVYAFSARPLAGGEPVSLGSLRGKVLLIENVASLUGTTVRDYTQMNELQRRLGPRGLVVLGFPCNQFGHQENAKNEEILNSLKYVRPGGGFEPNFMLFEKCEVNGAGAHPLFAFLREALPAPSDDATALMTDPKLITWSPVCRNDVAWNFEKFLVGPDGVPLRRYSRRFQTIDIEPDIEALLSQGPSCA

On to `CCOCCn1c(N2CCCN(C)CC2)nc2ccccc21`, for which the Potency result in experiment [1], in experiment [2], in experiment [3] and in experiment [4] was “inactive” throughout.
For the compound `CCCCCCCCCCCCCC(=O)OC(C)C`, the Potency result in experiment [1], in experiment [2], in experiment [3] and in experiment [4] was “inactive” throughout.
With `CC(=O)OCC(=O)[C@H]1CC[C@H]2[C@@H]3CCC4=CC(=O)CC[C@]4(C)[C@H]3CC[C@]12C`, the Potency result in experiment [1], in experiment [2] and in experiment [3] was “inactive” in each case.
Regarding `CCOc1cc(OCC)c(C(=O)CCC(=O)O)cc1OCC`, the Potency entry in experiment [1], in experiment [2], in experiment [3] and in experiment [4] was “inactive” in each case.
As to `N/C(=N\N=C\c1ccc(Cl)cc1)N/N=C/c1ccc(Cl)cc1`, the Potency entry in experiment [1], in experiment [2], in experiment [3] and in experiment [4] was “inactive” each time.
`CC(C(=O)O)c1cccc(Oc2ccccc2)c1` (stereo unspecified): the Potency result in experiment [1], in experiment [2] and in experiment [3] was “inactive” each time.
In the case of `COc1cc(C)nc(-n2nc(C)cc2OC)n1`, the Potency entry in experiment [1], in experiment [2], in experiment [3] and in experiment [4] was “inactive” in each case.
As to `CC(C)(C)NCC(O)COc1cccc2c1C[C@H](O)[C@H](O)C2` (stereo partly specified), the Potency entry in experiment [1], in experiment [2] and in experiment [3] was “inactive” in each case.
In the case of `NS(=O)(=O)c1cc2c(cc1Cl)NC(CC1CCCC1)NS2(=O)=O` (stereo unspecified), the Potency result in experiment [1], in experiment [2] and in experiment [3] was “inactive” throughout.
On to `C[N+]1(CC2COC(c3ccccc3)(C3CCCCC3)O2)CCCCC1` (stereo unspecified), for which the Potency in experiment [1] and in experiment [2] was 21.1 µM (active) each time. Also, the Potency entry in experiment [3] and in experiment [4] was “inactive” throughout.
In the case of `CCCCC(CC)COC(=O)/C=C/c1ccc(OC)cc1` (stereo unspecified), the Potency entry in experiment [1], in experiment [2], in experiment [3] and in experiment [4] was “inactive” throughout.
Regarding `CCCCCCCCCCCCCCCCO`, the Potency entry in experiment [1], in experiment [2], in experiment [3] and in experiment [4] was “inactive” each time.
For the compound `COC(=O)C(c1ccccc1Cl)N1CCc2sccc2C1` (stereo unspecified), the Potency entry in experiment [1], in experiment [2] and in experiment [3] was “inactive” in each case.
On to `O=c1[nH]c(=O)n([C@H]2C[C@H](O)[C@@H](CO)O2)cc1F`, for which the Potency was 13.3 nM (active) and 29.5 nM (active) in experiment [1]; 8.4 nM (active) and 46.8 nM (active) in experiment [2]. For the same compound, the Potency result in experiment [3] and in experiment [4] was “inactive” in each case.
